First the molecules themselves.
T1: UNK ZnF1-3 (human, UniProt Q9C0B0 31-174)
T1 sequence: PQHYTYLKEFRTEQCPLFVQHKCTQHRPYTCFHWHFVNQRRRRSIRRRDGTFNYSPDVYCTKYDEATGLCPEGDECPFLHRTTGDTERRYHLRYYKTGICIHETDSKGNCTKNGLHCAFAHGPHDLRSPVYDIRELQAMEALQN

B1: chr12:16048344:16048345:+_ENSG00000023734_ENST00000419869|hu_hu|hu_hu_hu_mus_True|68_98 (ssRNA)
RNA: GGGAGUUCUACAGUCCGACGAUCAGAUCGUCCAUAAGUUAUAACCAAAAUCUCUCCUUCAGGAAUAUAUUCCAUACUGCUAACAGACAUAUUAAAAUUCAGAGAUUUCACUUCUGUCAUUGUGGCAUGAUCCCAGAGCCGAACCAACAGAGGAUUGAGCAUCA
B2: chr3:9848215:9848216:+_ENSG00000241553_ENST00000287613|perfect_dup|FALSE|FALSE (ssRNA)
RNA: GGGAGUUCUACAGUCCGACGAUCAUCACUGGGGCCAGUCACAGCCACUGGAGCUGGAGGUUGGUUUUUUUGUUUGUUUAAAAAAAAAAAAAAAAAGACAAAAAGGUUACAGUCUUCUACAAGCACAGAGUUUAGGUUUCAAGACAACAGAGGAUUGAGCAUCA
B3: 25243085_25243205_1728_CDS_ENSMUSG00000059669_ENSMUST00000075954|mouse|control|control (ssRNA)
RNA: GGGAGUUCUACAGUCCGACGAUCUCCUGAGCUCUUUUUUGAUUCGUUGUAUUUUUUUUCAAAAAGUUUCUUUUCAAGUAAGCUCACUUCUUCAUGGAGAGCAGAGGUCUUUAUUCUCAGUAAGAAGGAGAAGAUGUUUAGUAUCAACAGAGGAUUGAGCAUCA
B4: chr14:76904501:76904502:+_ENSMUSG00000022010_ENSMUST00000022587|mus_mus|FALSE|FALSE (ssRNA)
RNA: GGGAGUUCUACAGUCCGACGAUCUCCAUCGCCACUGGUCUACACCAUUGGGAUUUCAUGCAAUUGCAGCCAAAUUAAAAAAACAGCCCCGUGGAAAAAAAAGAGAGAGGGCGGGAGGGAGCAAGCUCCAGCAGCCUGGUUCAACAACAGAGGAUUGAGCAUCA
B5: chr3:176740097:176740098:-_ENSG00000177565_ENST00000430069|hu_mus|hu_hu_hu_mus_True|78_78 (ssRNA)
RNA: GGGAGUUCUACAGUCCGACGAUCUGUUUUGUAUACCACAAAAGGAGGCACUUUCAGUAUCUGUAAAAGGUGUUUAGUCCUAAAACAUACUCACCUAGAGGAUAACUCAGGAAAACAAUCUGUUACACUCUAAGACCUACUCCACAACAGAGGAUUGAGCAUCA
B6: 122244776_122244896_1956_3pUTR_ENSMUSG00000039735_ENSMUST00000162409|mouse|control|control (ssRNA)
RNA: GGGAGUUCUACAGUCCGACGAUCGAAAAAGCACACAUCCUUUACACACACUUAGGCAGGACAGAAAGCAAAAGGCAUCGAUUAAGCUUCCACACCAGCAUCACUUGAACAGUAAGGCGUCAAAGAGUUUCUGGUGGCAGUAUUCAACAGAGGAUUGAGCAUCA
B7: chr3:9848215:9848216:+_ENSG00000241553_ENST00000287613|perfect_dup|FALSE|FALSE (ssRNA)
RNA: GGGAGUUCUACAGUCCGACGAUCCAAUAACGUAUAAUCACUGGGACCAGUCACAGCCACUGGAGGUGGAGGUUUAAAAAAAAAAAAAAAAAAAAAGACAAAAAGGUUACAGUAUCCUACAAGCACAGAGUUUAAGUUUCAAGACAACAGAGGAUUGAGCAUCA
B8: chr8:59488481:59488482:+_ENSG00000137575_ENST00000447182|hu_mus|motif|central (ssRNA)
RNA: GGGAGUUCUACAGUCCGACGAUCUCCAGCAUCGUUACCUGUCACAGGUGCUACCAUAUAGUUCACACUGGAUGGUCUUGCGGCCAACCCUUGUGCUGGUGCUCCAGAGACCAUGGGCAUGCUCUCACAUAUUUCAGCUUCAUUCAACAGAGGAUUGAGCAUCA
B9: chr11:77340908:77340909:-_ENSG00000074201_ENST00000525064|hu_hu|hu_hu_hu_mus_True|8_108 (ssRNA)
RNA: GGGAGUUCUACAGUCCGACGAUCGUUUCGGUCCCUGGACACCGCAUGUAAACUAAUGGUGGGGUAUUCCAGUGAGAAUCCUAAUCCCGAACCAUCUAACCAGGACAGGCGGCUCUCCGCGAUGUAAAGGGUACCAGUGCCGAGCAACAGAGGAUUGAGCAUCA
B10: chr3:119217614:119217615:+_ENSG00000113845_ENST00000264244|hu_hu|FALSE|FALSE (ssRNA)
RNA: GGGAGUUCUACAGUCCGACGAUCCUCUACAGAGAAAGCUCCGCGGUGCCGGUGGCGGCACCUCCAUGGCCUUCUCUCGACCUACGGACAAACUUGAGCGCUCAGGACUUCAAGUCCUCGCGGACGUGCCGCGGGAGAGCGUAACAACAGAGGAUUGAGCAUCA
B11: 60766971_60767091_3885_CDS_ENSG00000011028_ENST00000303375|human|control|control (ssRNA)
RNA: GGGAGUUCUACAGUCCGACGAUCCGUGCGCAGCCCUCGGGCAGCCUGCGUGAGGAAGGCCUGGGUGUAGGGGUCGGGCACGUAGGCCAGGCUGGCAUUGCGGCUCUCACACAGCAGGAGGGCAUCGUGCCAGCGCAGCGGCUUCAACAGAGGAUUGAGCAUCA
B12: chr16:45711415:45711416:-_ENSMUSG00000022658_ENSMUST00000096057|mus_hu|FALSE|FALSE (ssRNA)
RNA: GGGAGUUCUACAGUCCGACGAUCUUAUUAGGUGCAUUCUAUAAGUUGAAGAGGAGAAUUUUUGGCAAAUAAAUAAAUAAAUAAAUAAAUAAUCAAACAGAGACUCUGGGGCCCGAGGAGCUCAGGAAAACGGAAGCGGAGUCUCAACAGAGGAUUGAGCAUCA
B13: chr12:55960871:55960872:-_ENSMUSG00000062929_ENSMUST00000078124|mus_mus|motif|central (ssRNA)
RNA: GGGAGUUCUACAGUCCGACGAUCUACUAAGCUUUAAGACUGCUAUACGAUUUUUUUUUCCCAAUUCAUUUUGGAAAAGCGGUGAAGGAACUGUGGCUGAGACAAACAUUCCUAAACAUCACAAUCAUCAUUAACCUUCGAAUGCAACAGAGGAUUGAGCAUCA
B14: 87419285_87419405_2552_3pUTR_ENSMUSG00000028496_ENSMUST00000078090|mouse|control|control (ssRNA)
RNA: GGGAGUUCUACAGUCCGACGAUCGAAAAUCAAGGUGGCUAUUUGGUCCCCCCAGUUGGUAACUAUGUCCUGGAACUGGGAAAACAAAGAUGGAAACCAUAGACUGCAACAAGUUAAAGGACCUGGGAAGAGUUGGUGGAAAGUCAACAGAGGAUUGAGCAUCA
B15: 36507729_36507849_895_3pUTR_ENSMUSG00000043671_ENSMUST00000051377|mouse|control|control (ssRNA)
RNA: GGGAGUUCUACAGUCCGACGAUCGAAAGAGGCUGUAAAUUUGGUCUCAGGAAGUAGGUAAUUGCUGCAAUCUGAAUUGCAAAAAAAGGCAGAGCCCAGUUCUCCCUCAGCGGGAUGGUAAACUCGACUCUUGUGGUGUCUAUUCAACAGAGGAUUGAGCAUCA
B16: chr17:26793470:26793471:+_ENSMUSG00000001576_ENSMUST00000167662|mus_mus|FALSE|FALSE (ssRNA)
RNA: GGGAGUUCUACAGUCCGACGAUCAUUGGAAUCAGAGGAAAAAUUACAAAUGGCAGAGAAUCCAGCUACCCAUAAGAGACUAUUUAAGAAAAACAAAACCAAAACCAAACAAAAACAAAAAACCCCAAAACUUCCUACUGCAGGCAACAGAGGAUUGAGCAUCA
B17: chr22:38881817:38881818:-_ENSG00000100201_ENST00000396821|hu_hu|FALSE|FALSE (ssRNA)
RNA: GGGAGUUCUACAGUCCGACGAUCUUAUUCCAGACUGGAUCAUUUUGGUGGGCAGAAGAAACCUGGCAGUGAAUUCUAACUAAUCUGCAUGAAAAGACAAAUCACGAUGGUUGGGGGGAAAAAUUAAAAAAAAAAAAAGAAAAACAACAGAGGAUUGAGCAUCA
B18: 193603509_193603629_2668_3pUTR_ENSMUSG00000026623_ENSMUST00000110855|mouse|control|control (ssRNA)
RNA: GGGAGUUCUACAGUCCGACGAUCUAAAUCACAUGAACAAAAGGACAAAUCUUUCAAAAGGUUUCUACGAUGAACAGAAACUUGCUUGGCUUUGCCCUCUUAGAAGACGACUGGAAGAGACUGGGAAGUGUUUUUGAGCUGCUGCAACAGAGGAUUGAGCAUCA
B19: chr1:66459500:66459501:+_ENSMUSG00000015222_ENSMUST00000114013|mus_hu|motif|central (ssRNA)
RNA: GGGAGUUCUACAGUCCGACGAUCUAAAAAGGCAGGGGCAAAGGGCGAUGUUUCUGUAACUAUUUCAUUCUUCAUGACAUCGGAAGGAAGAGUGAAGCUUCCCCCUUGAAAGGGACUUGGCAUGGGAGAAUCAAACUGUUUCCCCAACAGAGGAUUGAGCAUCA
B20: chr12:39763582:39763583:-_ENSG00000139116_ENST00000544797|hu_hu|FALSE|FALSE (ssRNA)
RNA: GGGAGUUCUACAGUCCGACGAUCCUCUAAGAAUUGGGCAUUCACUUUAAAAUCUGGAGCAGGAAGCCCAUUUUUAAUUGCUAUGUGUUUUUUUUCUUCAAUACUCUUAAAAAGGUGUUUAACAGCUCGAGAAAUAAUACCCAGCAACAGAGGAUUGAGCAUCA
B21: chr22:38881817:38881818:-_ENSG00000100201_ENST00000396821|hu_hu|motif|central (ssRNA)
RNA: B17 RNA with U76G, A77G, U80G, A81G

Residue numbers refer to the chain shown, from its start. In all, about 24,000 sequences were measured (“enrichment r”: median about 0.99, highest 2% from about 3.7 on). This excerpt belongs to a sample that is enriched for the highest values.

This assay has as its target T1, UNK ZnF1-3. Kind of assay: nsRBNS (natural sequence RNA bind-n-seq); RBNS binding buffer (assumed for nsRBNS): 25 mM Tris pH 7.5, 150 mM KCl, 3 mM MgCl2, 0.01% Triton X-100, 500 ug/ml BSA, 20 U/ml SUPERase-In, 4 C; UNK is unkempt and MSI1 is Musashi-1; names of the RNAs are library labels; protein concentration not given here; high values mean tight binding.
For the molecule B1, the binding signal came out at 1.19 enrichment R.

Regarding B2, the binding signal was 9.16 enrichment R.

Take B3: the binding signal is 0.743 enrichment R.

The molecule B4 displayed a binding signal of 2.68 enrichment R.

B5 displayed a binding signal of 0.869 enrichment R.

In turn, B6 came in with a binding signal of 1.73 enrichment R.

Turning to B7, the binding signal was found to be 9.16 enrichment R.

Consider B8, for which the binding signal stood at 0.558 enrichment R.

Consider B9, for which the binding signal amounted to 1.38 enrichment R.

B10: the binding signal turned out to be 0.297 enrichment R.

Take B11: the binding signal turned out to be 0.311 enrichment R.

Take B12: the binding signal was determined as 13.2 enrichment R.

Molecule B13 displayed a binding signal of 0.982 enrichment R.

The molecule B14 displayed a binding signal of 1.56 enrichment R.

On to B15, for which the binding signal was found to be 0.793 enrichment R.

The molecule B16 yielded a binding signal of 3.74 enrichment R.

B17 gave a binding signal of 11.1 enrichment R.

In turn, B18 yielded a binding signal of 1.27 enrichment R.

In turn, B19 had a binding signal of 0.819 enrichment R.

B20 gave a binding signal of 2.47 enrichment R.

Regarding B21, the binding signal came out at 13.5 enrichment R.

The record behind these values is PMC12136788.
